Results published in paper PMC9911399, “Two distinct binding modes provide the RNA-binding protein RbFox with extraordinary sequence specificity”.
Numbering of substitutions follows the chain as printed; changes in the protein carry UniProt numbers. In all, about 16,000 sequences were measured (“ka relative to ugcaugu”: median about 0.0091, highest 2% from about 0.032 on). The list comes from a sample in which the highest values are over-represented; it also holds similar and randomly drawn sequences.

T1: RBFOX1 RRM (Homo sapiens, UniProt Q9NWB1 109-208)
T1 sequence: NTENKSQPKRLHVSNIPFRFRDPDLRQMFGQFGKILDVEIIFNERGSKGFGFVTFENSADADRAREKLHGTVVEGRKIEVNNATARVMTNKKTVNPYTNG

B1: AUUCACC (DNA:RNA)
RNA: GGGAGACCGGAAUUCAGAUUGUCCAUUCACCUUAAAUCCCGUCGUAGCCACCA
DNA 1: CAATCTGAATTCCGGTCTCCC
DNA 2: TGGTGGCTACGACGGGATT
B2: GAGUUGU (DNA:RNA)
RNA: GGGAGACCGGAAUUCAGAUUGUCCGAGUUGUUUAAAUCCCGUCGUAGCCACCA
DNA 1: CAATCTGAATTCCGGTCTCCC
DNA 2: TGGTGGCTACGACGGGATT
B3: CAACGAU (DNA:RNA)
RNA: B2 RNA with G25C, G27A, U28C, U29G, G30A
DNA 1: CAATCTGAATTCCGGTCTCCC
DNA 2: TGGTGGCTACGACGGGATT
B4: AACCAAC (DNA:RNA)
RNA: B1 RNA with U26A, U27C, C30A
DNA 1: CAATCTGAATTCCGGTCTCCC
DNA 2: TGGTGGCTACGACGGGATT
B5: GAAACCA (DNA:RNA)
RNA: B2 RNA with G27A, U28A, U29C, G30C, U31A
DNA 1: CAATCTGAATTCCGGTCTCCC
DNA 2: TGGTGGCTACGACGGGATT
B6: UUUAAUU (DNA:RNA)
RNA: B1 RNA with A25U, C28A, C30U, C31U
DNA 1: CAATCTGAATTCCGGTCTCCC
DNA 2: TGGTGGCTACGACGGGATT
B7: CUGAUGU (DNA:RNA)
RNA: B2 RNA with G25C, A26U, U28A
DNA 1: CAATCTGAATTCCGGTCTCCC
DNA 2: TGGTGGCTACGACGGGATT
B8: UUGCAUC (DNA:RNA)
RNA: B1 RNA with A25U, U27G, C30U
DNA 1: CAATCTGAATTCCGGTCTCCC
DNA 2: TGGTGGCTACGACGGGATT
B9: GUGCAUC (DNA:RNA)
RNA: B1 RNA with A25G, U27G, C30U
DNA 1: CAATCTGAATTCCGGTCTCCC
DNA 2: TGGTGGCTACGACGGGATT
B10: UUGCAAA (DNA:RNA)
RNA: B1 RNA with A25U, U27G, C30A, C31A
DNA 1: CAATCTGAATTCCGGTCTCCC
DNA 2: TGGTGGCTACGACGGGATT
B11: GUGCAUA (DNA:RNA)
RNA: B1 RNA with A25G, U27G, C30U, C31A
DNA 1: CAATCTGAATTCCGGTCTCCC
DNA 2: TGGTGGCTACGACGGGATT
B12: GUGCAAG (DNA:RNA)
RNA: B1 RNA with A25G, U27G, C30A, C31G
DNA 1: CAATCTGAATTCCGGTCTCCC
DNA 2: TGGTGGCTACGACGGGATT
B13: GUGCAUG (DNA:RNA)
RNA: B1 RNA with A25G, U27G, C30U, C31G
DNA 1: CAATCTGAATTCCGGTCTCCC
DNA 2: TGGTGGCTACGACGGGATT
B14: UUGCAUG (DNA:RNA)
RNA: B1 RNA with A25U, U27G, C30U, C31G
DNA 1: CAATCTGAATTCCGGTCTCCC
DNA 2: TGGTGGCTACGACGGGATT
B15: UUGCAAG (DNA:RNA)
RNA: B1 RNA with A25U, U27G, C30A, C31G
DNA 1: CAATCTGAATTCCGGTCTCCC
DNA 2: TGGTGGCTACGACGGGATT
B16: UUGCAUA (DNA:RNA)
RNA: B1 RNA with A25U, U27G, C30U, C31A
DNA 1: CAATCTGAATTCCGGTCTCCC
DNA 2: TGGTGGCTACGACGGGATT
B17: CCUGUAG (DNA:RNA)
RNA: B1 RNA with A25C, U26C, C28G, A29U, C30A, C31G
DNA 1: CAATCTGAATTCCGGTCTCCC
DNA 2: TGGTGGCTACGACGGGATT
B18: UCGAGAU (DNA:RNA)
RNA: B2 RNA with G25U, A26C, U28A, U29G, G30A
DNA 1: CAATCTGAATTCCGGTCTCCC
DNA 2: TGGTGGCTACGACGGGATT
B19: UGCACCG (DNA:RNA)
RNA: B1 RNA with A25U, U26G, U27C, C28A, A29C, C31G
DNA 1: CAATCTGAATTCCGGTCTCCC
DNA 2: TGGTGGCTACGACGGGATT
B20: UGCCACG (DNA:RNA)
RNA: B1 RNA with A25U, U26G, U27C, C31G
DNA 1: CAATCTGAATTCCGGTCTCCC
DNA 2: TGGTGGCTACGACGGGATT
B21: UGCACCC (DNA:RNA)
RNA: B1 RNA with A25U, U26G, U27C, C28A, A29C
DNA 1: CAATCTGAATTCCGGTCTCCC
DNA 2: TGGTGGCTACGACGGGATT
B22: CUGCACG (DNA:RNA)
RNA: B1 RNA with A25C, U27G, C31G
DNA 1: CAATCTGAATTCCGGTCTCCC
DNA 2: TGGTGGCTACGACGGGATT
B23: UGCACGU (DNA:RNA)
RNA: B2 RNA with G25U, A26G, G27C, U28A, U29C
DNA 1: CAATCTGAATTCCGGTCTCCC
DNA 2: TGGTGGCTACGACGGGATT
B24: CUGCACC (DNA:RNA)
RNA: B1 RNA with A25C, U27G
DNA 1: CAATCTGAATTCCGGTCTCCC
DNA 2: TGGTGGCTACGACGGGATT
B25: GUAUAGC (DNA:RNA)
RNA: B1 RNA with A25G, U27A, C28U, C30G
DNA 1: CAATCTGAATTCCGGTCTCCC
DNA 2: TGGTGGCTACGACGGGATT
B26: GGGUUCG (DNA:RNA)
RNA: B2 RNA with A26G, G30C, U31G
DNA 1: CAATCTGAATTCCGGTCTCCC
DNA 2: TGGTGGCTACGACGGGATT
B27: UUCCGGG (DNA:RNA)
RNA: B1 RNA with A25U, U27C, A29G, C30G, C31G
DNA 1: CAATCTGAATTCCGGTCTCCC
DNA 2: TGGTGGCTACGACGGGATT
B28: GUGCGGG (DNA:RNA)
RNA: B2 RNA with A26U, U28C, U29G, U31G
DNA 1: CAATCTGAATTCCGGTCTCCC
DNA 2: TGGTGGCTACGACGGGATT
B29: GGGGUUC (DNA:RNA)
RNA: B2 RNA with A26G, U28G, G30U, U31C
DNA 1: CAATCTGAATTCCGGTCTCCC
DNA 2: TGGTGGCTACGACGGGATT
B30: GCGGGGG (DNA:RNA)
RNA: B2 RNA with A26C, U28G, U29G, U31G
DNA 1: CAATCTGAATTCCGGTCTCCC
DNA 2: TGGTGGCTACGACGGGATT
B31: GGGUUUC (DNA:RNA)
RNA: B2 RNA with A26G, G30U, U31C
DNA 1: CAATCTGAATTCCGGTCTCCC
DNA 2: TGGTGGCTACGACGGGATT
B32: CGGGUUC (DNA:RNA)
RNA: B2 RNA with G25C, A26G, U28G, G30U, U31C
DNA 1: CAATCTGAATTCCGGTCTCCC
DNA 2: TGGTGGCTACGACGGGATT
B33: GGGUUCC (DNA:RNA)
RNA: B2 RNA with A26G, G30C, U31C
DNA 1: CAATCTGAATTCCGGTCTCCC
DNA 2: TGGTGGCTACGACGGGATT
B34: GGGUUCU (DNA:RNA)
RNA: B2 RNA with A26G, G30C
DNA 1: CAATCTGAATTCCGGTCTCCC
DNA 2: TGGTGGCTACGACGGGATT

What follows are binders tested against T1, RBFOX1 RRM (assay: EMSA; HiTS-Eq, 1 nM pool, 10 min; buffer printed only for the single-RNA assays: 10 mM Tris pH 7.5, 150 mM NaCl, 3.4 mM EDTA, 0.001% NP-40, 30 C). Settings: tags: His6 N-terminal (pET28a); label: 5' 32P.
Outline: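 Purified RbFox RRM, wild type or mutant, was incubated for 10 min in 50 µL with 1 nM of a 5′-radiolabelled RNA pool carrying 7 randomized nucleotides, whose flanks were annealed to DNA oligonucleotides, over a series of increasing protein concentrations. Unbound RNA was resolved on 8% native PAGE, cut out, reverse-transcribed, barcoded by PCR and sequenced on an Illumina HiSeq 2500. Relative association constants were derived from changes in read counts for each RNA species versus the control reaction and normalised to the cognate motif.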

Point of comparison: B32, binding signal 0.0418 KA relative to UGCAUGU. Against it:
- B1 — lower, 0.00129 KA relative to UGCAUGU
- B2 — lower, 0.0179 KA relative to UGCAUGU
- B3 — lower, 0.00177 KA relative to UGCAUGU
- B4 — lower, 0.000641 KA relative to UGCAUGU
- B5 — lower, 0.00223 KA relative to UGCAUGU
- B6 — lower, 0.00658 KA relative to UGCAUGU
- B7 — lower, 0.0201 KA relative to UGCAUGU
- B8 — lower, 0.022 KA relative to UGCAUGU
- B9 — lower, 0.0315 KA relative to UGCAUGU
- B10 — lower, 0.0109 KA relative to UGCAUGU
- B11 — lower, 0.0221 KA relative to UGCAUGU
- B12 — lower, 0.0274 KA relative to UGCAUGU
- B13 — higher, 1 KA relative to UGCAUGU
- B14 — higher, 1 KA relative to UGCAUGU
- B15 — lower, 0.0333 KA relative to UGCAUGU
- B16 — lower, 0.0139 KA relative to UGCAUGU
- B17 — lower, 0.00969 KA relative to UGCAUGU
- B18 — lower, 0.00776 KA relative to UGCAUGU
- B19 — lower, 0.0145 KA relative to UGCAUGU
- B20 — lower, 0.0198 KA relative to UGCAUGU
- B21 — lower, 0.0142 KA relative to UGCAUGU
- B22 — higher, 0.616 KA relative to UGCAUGU
- B23 — higher, 0.514 KA relative to UGCAUGU
- B24 — lower, 0.0128 KA relative to UGCAUGU
- B25 — lower, 0.00925 KA relative to UGCAUGU
- B26 — lower, 0.026 KA relative to UGCAUGU
- B27 — lower, 0.00531 KA relative to UGCAUGU
- B28 — lower, 0.0167 KA relative to UGCAUGU
- B29 — higher, 0.0437 KA relative to UGCAUGU
- B30 — lower, 0.0269 KA relative to UGCAUGU
- B31 — lower, 0.0237 KA relative to UGCAUGU
- B33 — lower, 0.0348 KA relative to UGCAUGU
- B34 — lower, 0.0166 KA relative to UGCAUGU
